Compounds without any hit were thinned out: in the full panel of roughly 79,000, 15% have a hit. Unmarked numbers belong to inactive results. Calls of active or inactive are those of the source. Rule as the data show it: active = growth inhibition above about 70%; inactive = the rest.
Assays:
[1] = NCI Yeast Anticancer Drug Screen. Data for the rad50 strain (AID 155);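 also: 0% = growth of vehicle-only cultures of the same strain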; conditions: S. cerevisiae rad50 strain growth inhibition; at 50.0 µM; hits give high values
In short: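 Cells are treated with compound, grown, and their growth is then scored against vehicle-only cultures of the same repair-deficient yeast strain.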

[2] = NCI Yeast Anticancer Drug Screen. Data for the mec2-1 strain (AID 157); conditions: S. cerevisiae mec2-1 strain, at 50.0 µM, hits give high values
In short: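 Readout is yeast growth inhibition, normalised to vehicle-treated controls, in the mec2-1 strain exposed to compound.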

[3] = NCI Yeast Anticancer Drug Screen. Data for the sgs1 mgt1 strain (AID 161);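 also: 0% = growth of cultures given vehicle only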; conditions: S. cerevisiae sgs1 mgt1 strain, at 50.0 µM, hits give high values
In short: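 This yeast growth screen uses a strain with defined DNA-repair lesions; compound-treated growth is compared with vehicle-treated growth.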

[4] = NCI Yeast Anticancer Drug Screen. Data for the cln2 rad14 strain (AID 165);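 also: 0% = growth equal to vehicle treated cultures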; conditions: S. cerevisiae cln2 rad14 strain, at 50.0 µM, hits give high values
In short: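 Relative to vehicle controls, growth inhibition of compound-treated cln2 rad14 yeast was recorded.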

[5] = NCI Yeast Anticancer Drug Screen. Data for the bub3 strain (AID 167); conditions: S. cerevisiae bub3 mutant strain, at 50.0 µM, hits give high values
In short: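 Part of a panel of yeast mutants defective in DNA damage repair or cell cycle regulation. Each strain is grown with compound, and inhibition is calculated relative to solvent-treated cultures.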

[6] = NCI Yeast Anticancer Drug Screen. Data for the mlh1 rad18 strain (AID 175); conditions: S. cerevisiae mlh1 rad18 strain growth inhibition; at 50.0 µM; hits give high values
In short: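 Test agents were incubated with a yeast strain of defined genotype (DNA damage repair defect). Inhibition of growth was derived by comparison with vehicle-exposed cultures.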

SMILES | growth inhibition [1] | growth inhibition [2] | growth inhibition [3] | growth inhibition [4] | growth inhibition [5] | growth inhibition [6]
CC1CCC(Oc2nc3c(c(=O)n(C)c(=O)n3C)n2C)CC1 (configuration not stated) | -4.75% | -2.85% | -14.8% | 2% | -8.7% | -12.5%
CCN1CCC(CC(c2ccccc2)c2ccccc2)C1 (configuration not stated) | 19.4% | -6.75% | 34.2% | -4.95% | 10.1% | 7%
N#Cc1c(C#N)c(-c2cccc([N+](=O)[O-])c2)n(-c2ccccc2)c1N | 15.9% | 15.5% | -35.6% | 2.15% | -16.6% | -16.5%
NC(CC(=O)O)c1ccc(Cl)cc1 (configuration not stated) | -22.5% | -23.3% | -14.4% | -8.3% | 0.3% | 7%
O=C(/C=C/c1ccccc1)OCCCl | -23.4% | -15.1% | -17.9% | -14.1% | -22.4% | -7.35%
CCC(C(=O)c1ccccc1)c1cccc2c1N(C(C)=O)CC2 (configuration not stated) | 0.05% | 6.9% | -7.5% | -5.6% | 11.2% | 20.1%
C(=C\c1ccccc1)/Cn1nc(-c2ccccc2)nc1-c1cnccn1 | -33.1% | -24% | -47% | 10.2% | -39.4% | -29.1%
C/C=C/CS(=O)(=O)Cc1ccccc1 | 1.85% | -11.8% | -5.95% | -3.95% | -4.3% | -14.9%
OC(CSCc1ccccc1)c1ccccc1 (configuration not stated) | -17.8% | 2.45% | -7.95% | -43% | -2.2% | 3.1%
Cc1ccc(S(=O)(=O)N/N=C2/C(=O)NC(=O)C(=O)C2c2nc3ccccc3s2)cc1 (configuration not stated) | 12.4% | -2.6% | 13.6% | -19.1% | 8.45% | 12.4%
CC(=O)C(C(C)=O)C(C(C)=O)C(C)=O.[Cu] | -26.8% | -11.3% | -21.1% | -10.4% | -18.4% | -22.1%
CC(C)Oc1cc2c(cc1O)CC[C@@H]1[C@@H]2CC[C@]2(C)[C@@H](O)CC[C@@H]12 | 45.9% | 8.2% | 63.7% | 33% | 56.9% | 44.1%
CCOC(=O)C(=O)c1c(C)[nH]c(C)c1C(=O)OCC | -2.15% | -4.8% | 17.1% | -23.1% | 7.3% | -9.1%
C/C(=C\c1ccccc1)C(O)C(=O)c1nc2ccc(Cl)cc2[nH]c1=O (configuration not stated) | 10.3% | -15.4% | 6.15% | 26% | -14.2% | 6.55%
N#C/C(=C/c1ccc[nH]1)C(=O)O | -11.6% | -10.2% | -6.9% | -1% | -5.05% | -25.9%
CCCCCC(=O)Cc1cc(OC)cc2c1C(=O)Oc1cc(O)c(C(=O)O)c(CC(=O)CCCCC)c1O2 | 83% (active) | 86.5% (active) | 85.8% (active) | 79.4% (active) | 80.1% (active) | 78.1% (active)
N#Cc1ccc(Br)cc1 | 7.95% | -3.45% | 16.6% | -19.9% | -6.2% | 18.1%
Cn1c(=O)c2c(nc(Cl)n2Cc2ccccc2)n(C)c1=O | -39.8% | 5.1% | -14.6% | 23.6% | 0.8% | 21.4%
Cc1cc(C(=O)C(C(c2ccccc2)N2CCOCC2)N2CCOCC2)ccc1Cl (configuration not stated) | 4.6% | 7.15% | 12.8% | -1.35% | 10.8% | 26.9%

SMILES | growth inhibition [1] | growth inhibition [2] | growth inhibition [3] | growth inhibition [4] | growth inhibition [5] | growth inhibition [6]
CC1SCCNC1=O (configuration not stated) | -2.1% | -1.5% | -0.1% | 7.3% | 4% | -16.9%
O=C1CSC(c2cccc([N+](=O)[O-])c2)N1c1ccc(-n2c(-c3ccccc3)nc3ccccc3c2=O)cc1 (configuration not stated) | -10.8% | -17.1% | 11.9% | -6.8% | 34% | 7.25%
Cc1ccc(C)c(NC(=O)C(=O)C(C#N)c2c(Cl)cccc2Cl)c1 (configuration not stated) | -23.2% | 16.5% | 44.5% | -24.4% | 6.35% | 28.9%
S=C(S)N(Cc1ccccc1)Cc1ccccc1 (tested in a mixture with another compound) | 2.85% | 0.7% | 3.7% | -18.8% | 12.8% | -2.05%
CC1(C2(C)CC2(Br)Br)CC1(Br)Br (configuration not stated) | 11.4% | -0.65% | 11.3% | 15.8% | -2.5% | -0.65%
CC(=O)OCC1OC(n2ccc(=O)[nH]c2=O)C(NC(=O)C(F)(F)F)C(OC(C)=O)C1OC(C)=O (configuration not stated) | 2.4% | -5.4% | -11.2% | -11.2% | -2.05% | -11.7%
CC(=O)c1ccc2c(c1)-c1ccccc1C(=O)C2=O | -24.6% | -22.7% | 10.3% | -19.8% | -15.3% | 5.85%
CCCc1cc2c3c(c(=O)oc2cc1O)CCCC3 | 94.8% (active) | 75.6% (active) | 92.5% (active) | 89% (active) | 92.7% (active) | 96.4% (active)
COC1(C)CCC2(O)C(=O)OC3C(O)COC32O1 (configuration not stated) | -3.45% | -4.9% | 2.55% | -1.3% | -1.85% | -4.55%
C1=NCCCCCCCN=Cc2ccccc2NCCNc2ccccc21 | 29.1% | 23.8% | 20.4% | 32.4% | 38.3% | 44.6%
O=c1[nH]c2cc(Cl)ccc2nc1/C=C(\O)c1ccc(O)cc1 | 31% | 2.25% | 0.2% | 7.05% | -20% | 13.7%
Cc1nc(N)c2c(n1)C(Cc1ccccc1)N(C(=O)c1ccccc1)C2 (configuration not stated) | -5.6% | -4.3% | -24.1% | -24.4% | 6.55% | -17.4%
NC(=O)CCN(CCC(N)=O)CCC(N)=O | -9.25% | 7.1% | -3.3% | -24.9% | -4.15% | -12.9%
C=Cc1ccc(C)[n+](C[Si](C)(C)O[Si](C)(C)C[n+]2cc(C=C)ccc2C)c1 | -18.9% | -11.1% | -26.1% | -4.2% | -10.8% | 9%
COc1c(C)c2nc3ccccc3[nH]c2c2c(=O)ccnc12 | -3.8% | -29.6% | -12.4% | 14.8% | -21.9% | 46.1%
O=C(/C=C\c1ccccc1)c1ccc(-c2ccc([N+](=O)[O-])cc2)cc1 | 10.4% | 11.4% | 9.05% | -3.65% | 4.8% | 22.6%
CN1NC(c2ccc(Cl)cc2)=C(C#N)C(=O)CC1c1ccccc1 (configuration not stated) | 2.1% | -7.95% | -5.05% | 10.5% | -20.4% | 2.35%
c1ccc(C2NC(c3ccccc3)c3c(ccc4ccccc34)O2)cc1 (configuration not stated) | 20.1% | -2.1% | 13.1% | -19.9% | -5.15% | 20.6%

From PubChem BioAssay (NCI)
